Values without a mark were called inactive.
Tested on: Plasmodium falciparum NF54/iGP1_RE9H ulg8 stage V gametocytes
Assay: gametocyte viability (luciferase signal relative to DMSO control) (% of DMSO control); higher = less gametocytocidal activity, active = 50 or less
Details: concentration: 1 µM; exposure time: 72 h
How it was run: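 In 96-well plates holding nanolitre spots of compound (10 mM DMSO stocks), NF54/iGP1_RE9Hulg8 stage V gametocytes from day 12 were added at ~2.5% gametocytemia and 3% hematocrit in medium with 0.5% Albumax II, giving single wells at 10 µM or 1 µM. Incubation lasted 72 h at 37 °C. Each 90 µl sample then received 10 µl D-luciferin (30 mg/ml) before luminescence reading on an IVIS Lumina II, and viability was normalized to the mean of DMSO vehicle wells on the same plate.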

Row | SMILES | gametocyte viability
1 | Oc1cc(O)cc(/C=C/c2ccc(O)c(O)c2)c1 [Piceatannol] | 70.4
2 | Cc1nc(NC(=O)N2CCC[C@H]2C(N)=O)sc1-c1csc(C(C)(C)C)n1 | 101
3 | COc1cc2nccc(Oc3ccc(NC(=O)C4(C(=O)Nc5ccc(F)cc5)CC4)cc3)c2cc1OC [XL-184 free base (Cabozantinib)] | 100
4 | Cc1ccc(-c2nn(C(C)(C)C)c3ncnc(N)c23)cc1 | 103
5 | CNC(=O)c1c(F)cccc1Nc1nc(Nc2cc3c(cc2OC)CCN3C(=O)CN(C)C)nc2[nH]ccc12 | 103
6 | COc1cc(Nc2ncc(F)c(Nc3ccc4c(n3)NC(=O)C(C)(C)O4)n2)cc(OC)c1OC | 99.8
7 | COc1cc(Nc2ncc(F)c(Nc3ccc4c(n3)N(COP(=O)(O)O)C(=O)C(C)(C)O4)n2)cc(OC)c1OC | 95.1
8 | O=c1cc(-c2ccc(O)cc2)oc2cc(O)cc(O)c12 [Apigenin] | 101
9 | CN(C)Cc1cccc(N=C(c2ccccc2)c2c(O)[nH]c3cc(C(=O)N(C)C)ccc23)c1 | 116
10 | CCC[C@H](NC(=O)/C(C#N)=C/c1cccc(Br)n1)c1ccccc1 | 114
11 | Cc1ccc(C(=O)Nc2ccc(CN3CCN(C)CC3)c(C(F)(F)F)c2)cc1C#Cc1cnc2cccnn12 | 111
12 | CC(=O)Nc1cccc(-n2c(=O)n(C3CC3)c(=O)c3c(Nc4ccc(I)cc4F)n(C)c(=O)c(C)c32)c1 | 102
13 | Cc1cnc(Nc2ccc(N3CCN(C)CC3)cc2)nc1Nc1cccc(S(=O)(=O)NC(C)(C)C)c1 | 91.9

Source: the supplement of paper PMC12297408
